Data on 65 compounds can be found in the antibiotic and cytotoxicity screens of Wong et al. (2023).

Out of some 39,000 compounds screened, about 3,300 (8.5%) were called active. The list comes from a sample in which actives are over-represented; it also holds similar structures and randomly drawn compounds.

The test relates to HepG2. Kind of test: cytotoxicity call (relative viability < 0.9). The following applies: 10 µM.
Consider `C[C@@H]1CN([C@@H](C)CO)C(=O)c2cc(NC(=O)Nc3ccc(C(F)(F)F)cc3)ccc2O[C@@H](C)CCCCO[C@@H]1CN(C)C(=O)Nc1cccc2ccccc12`, for which the cytotoxicity call was “inactive”.

As to `Cc1cc(C(=O)Nc2cccc3c2O[C@H](CN(C)S(=O)(=O)c2ccc(F)cc2)[C@@H](C)CN([C@@H](C)CO)C3=O)n(C)n1`, the cytotoxicity call is “inactive”.

On to `CNCCC(Oc1ccccc1C)c1ccccc1.Cl` (stereo unspecified), for which the cytotoxicity call is “inactive”. Next, `COc1ccc(CN(C)C[C@@H]2OCCCC[C@H](C)Oc3ccc(NC(=O)Nc4ccc(C(F)(F)F)cc4)cc3C(=O)N([C@@H](C)CO)C[C@@H]2C)cc1`: “active”; `C[C@@H]1CN([C@H](C)CO)C(=O)c2cccc(NC(=O)CCCCCC(=O)Nc3ccccc3N)c2O[C@H]1CN(C)Cc1ccccc1`: “inactive”. Consider `C[C@@H]1CN([C@H](C)CO)C(=O)Cc2cc(NC(=O)Nc3ccc(C(F)(F)F)cc3)ccc2O[C@H]1CN(C)Cc1ccccc1`, for which the cytotoxicity call is “active”.

In the case of `C[C@@H]1CN([C@@H](C)CO)C(=O)c2cc(NS(=O)(=O)c3cccs3)ccc2O[C@H]1CN(C)Cc1ccc(Cl)c(Cl)c1`, the cytotoxicity call is “inactive”. `O=C(C[C@H]1CC[C@H]2[C@@H](COC[C@@H](O)CN2S(=O)(=O)c2ccc(F)cc2)O1)N[C@@H]1CCN(Cc2ccccc2)C1`: the cytotoxicity call was “inactive”. The value for `NCCC[C@@H](N)CC(=O)NC[C@H]1NC(=O)[C@@H](CO)NC(=O)[C@@H](N)CNC(=O)[C@H]([C@H]2CCN=C(N)N2)NC(=O)C(C=NC(N)=O)NC1=O` (stereo partly specified) was “inactive”; that for `C[C@@H]1CN([C@H](C)CO)C(=O)c2cc(NC(=O)Nc3ccc(F)cc3)ccc2O[C@@H](C)CCCCO[C@@H]1CN(C)S(=O)(=O)c1ccc(Cl)cc1` was “inactive”. Turning to `CCS(=O)(=O)N1C[C@]2(C1)CN([C@@H](CO)c1[nH]c3cc(ccc3c12)OC)C(=O)Nc1c(noc1C)C`, the cytotoxicity call is “inactive”. The value for `C[C@H]1CN([C@@H](C)CO)C(=O)c2cc(C#Cc3ccccc3)cnc2O[C@H]1CN(C)C(=O)CCN1CCCCC1` was “active”; that for `C[C@H](CO)N1C[C@H](C)[C@H](CN(C)S(=O)(=O)c2cn(C)cn2)Oc2ncc(-c3cccc(C(F)(F)F)c3)cc2C1=O` was “active”. With `COc1ccc(S(=O)(=O)N(C)C[C@H]2Oc3ccc(N(C)C)cc3CC(=O)N([C@@H](C)CO)C[C@H]2C)cc1`, the cytotoxicity call is “inactive”.

As for `CN1CCN(C(=O)C[C@H]2CC[C@H]3[C@@H](COc4ccc(NC(=O)c5cccs5)cc4C(=O)N3C)O2)CC1`, the cytotoxicity call is “inactive”.

`C[C@@H]1CCCCO[C@H](CN(C)S(=O)(=O)c2cn(C)cn2)[C@@H](C)CN([C@H](C)CO)C(=O)c2cc(NC(=O)c3ccncc3)ccc2O1`: the cytotoxicity call is “inactive”. `C[C@H](CO)N1C[C@H](C)[C@@H](CN(C)Cc2ccc(Cl)c(Cl)c2)Oc2ccc(NC(=O)Cc3ccccc3)cc2CC1=O`: the cytotoxicity call is “inactive”. For the compound `CC(=O)n1cc([C@H]2C=C(C(=O)N3CCN(C)CC3)O[C@@H](OCc3ccc(CO)cc3)C2)c2ccccc21`, the cytotoxicity call is “inactive”. For the compound `CNC[C@H](O)c1ccc(O)c(O)c1`, the cytotoxicity call was “inactive”. Next, `COc1ccc(S(=O)(=O)Nc2ccc3c(c2)C(=O)N([C@@H](C)CO)C[C@@H](C)[C@H](CN(C)S(=O)(=O)c2ccc(OC)cc2)O3)cc1`: “inactive”; `C[C@](N)(Cc1ccc(O)cc1)C(=O)O`: “inactive”; `C[C@@H]1CN([C@H](C)CO)C(=O)c2cc(NC(=O)C3CCCCC3)ccc2O[C@@H](C)CCCCO[C@H]1CN(C)Cc1ccncc1`: “inactive”.

For `C[C@@H]1CN([C@H](C)CO)C(=O)c2cccc(NC(=O)C3CCOCC3)c2O[C@H]1CN(C)Cc1ccc(C(=O)O)cc1`, the cytotoxicity call is “inactive”. Consider `C[C@H]1CCCCO[C@@H](CN(C)C(=O)Nc2ccc(F)cc2)[C@@H](C)CN([C@@H](C)CO)C(=O)c2cc(NC(=O)Nc3ccc(C(F)(F)F)cc3)ccc2O1`, for which the cytotoxicity call is “inactive”. Next, `O=C1O[C@H](c2ccccc2)[C@H](c2ccccc2)N2[C@H]1[C@@H](C(=O)O)[C@]1(C(=O)Nc3ccc(C#CC4=CCCCC4)cc31)[C@H]2C1CCCCC1`: “active”; `Cn1cnc(S(=O)(=O)N[C@@H]2C=C[C@H](CC(=O)NCC3CC3)O[C@H]2CO)c1`: “inactive”. The value for `COC1C(=O)C2(C)C(OC)CC3OCC3(OC(C)=O)C2C(OC(=O)c2ccccc2)C2(O)CC(OC(=O)C(O)C(NC(=O)OC(C)(C)C)c3ccccc3)C(C)=C1C2(C)C` (stereo unspecified) was “active”; that for `C[C@@H]1CCCCO[C@@H](CN(C)Cc2ccc3c(c2)OCO3)[C@H](C)CN([C@@H](C)CO)C(=O)c2cc(NS(=O)(=O)c3ccccc3)ccc2O1` was “inactive”; that for `CCNc1nc(OCCO)nc(N(C)C)n1` was “inactive”. With `Cc1noc(C)c1NC(=O)Nc1ccc2c(c1)C(=O)N([C@H](C)CO)C[C@H](C)[C@@H](CN(C)C(=O)Nc1c(C)noc1C)OCCCC[C@H](C)O2`, the cytotoxicity call was “inactive”.

For the compound `C[C@@H]1CN([C@@H](C)CO)C(=O)c2cc(NS(=O)(=O)c3ccc(F)cc3)ccc2O[C@@H](C)CCCCO[C@H]1CN(C)C(=O)C1CCCCC1`, the cytotoxicity call was “inactive”.

Consider `Cl.OC(CCN1CCCC1)(c1ccccc1)C1CCCCC1` (stereo unspecified), for which the cytotoxicity call is “active”. The value for `C[C@@H]1CCCCO[C@H](CN(C)Cc2ccc(C(F)(F)F)cc2)[C@H](C)CN([C@H](C)CO)C(=O)c2cc(NC(=O)Nc3ccc4c(c3)OCO4)ccc2O1` was “active”; that for `COc1ccc(S(=O)(=O)N(C)C[C@H]2Oc3c(NS(C)(=O)=O)cccc3C(=O)N([C@@H](C)CO)C[C@H]2C)cc1` was “inactive”. Turning to `COC(=O)[C@@H](N)c1cccc(Cl)c1`, the cytotoxicity call was “inactive”. The value for `C[C@H]1CN([C@@H](C)CO)C(=O)Cc2cc(NC(=O)C3CC3)ccc2O[C@@H]1CN(C)Cc1ccc(Oc2ccccc2)cc1` was “inactive”. Turning to `C[C@@H]1CN([C@H](C)CO)C(=O)Cc2cc(NC(=O)C3CCCCC3)ccc2O[C@H]1CN(C)S(C)(=O)=O`, the cytotoxicity call is “inactive”. The value for `C[C@H](CO)N1C[C@H](C)[C@@H](CN(C)Cc2ccc(Cl)c(Cl)c2)Oc2ccc(NS(=O)(=O)c3ccc(Cl)cc3)cc2CC1=O` was “inactive”; that for `Cc1ccc(S(=O)(=O)N2C[C@H](O)COC[C@@H]3O[C@@H](CC(=O)NCc4ccc(Cl)c(Cl)c4)CC[C@H]32)cc1` was “inactive”; that for `C[C@H]1CCCCO[C@@H](CN(C)Cc2ccc(C(F)(F)F)cc2)[C@@H](C)CN([C@@H](C)CO)C(=O)c2cc(NS(=O)(=O)c3cccs3)ccc2O1` was “inactive”. The value for `CC1CCN(S(=O)(=O)c2c[nH]cn2)CC1` was “inactive”.

`CC(C)(C[C@H]1CN(S(=O)(=O)c2cccc(C(F)(F)F)c2)c2cc(-c3cc(F)cc(OC(F)F)c3)ccc2O1)C(=O)O`: the cytotoxicity call is “inactive”. In the case of `O.O=C([O-])CC(O)(CC(=O)[O-])C(=O)[O-].[Li+].[Li+].[Li+]`, the cytotoxicity call was “inactive”. Next, `C[C@@H]1CCCCO[C@H](CN(C)C(=O)Nc2cccc3ccccc23)[C@H](C)CN([C@@H](C)CO)C(=O)c2cc(NC(=O)CCC(F)(F)F)ccc2O1`: “inactive”; `Oc1ccc(Cl)c2c1CCC2`: “inactive”; `CC1(C)[C@@H](O[C@H]2O[C@H](C(=O)O)[C@@H](O)[C@H](O)[C@H]2O[C@@H]2O[C@H](C(=O)O)[C@@H](O)[C@H](O)[C@H]2O)CC[C@]2(C)[C@H]3C(=O)C=C4[C@@H]5C[C@@](C)(C(=O)O)CC[C@]5(C)CC[C@@]4(C)[C@]3(C)CC[C@@H]12`: “inactive”. Consider `C[C@H](CO)N1C[C@H](C)[C@@H](CN(C)C(=O)Nc2ccc(C(F)(F)F)cc2)Oc2ccc(NC(=O)Cn3cnnn3)cc2CC1=O`, for which the cytotoxicity call is “inactive”.

Turning to `C[C@H]1CN([C@@H](C)CO)C(=O)Cc2cc(NC(=O)Nc3cccc4ccccc34)ccc2O[C@H]1CN(C)Cc1ccc(C(=O)O)cc1`, the cytotoxicity call is “inactive”. On to `O=C(Nc1cccc2cccnc12)[C@@H]1[C@H](c2cc(Cl)cc(Br)c2)CC(=O)N1C(=O)OCc1ccccc1`, for which the cytotoxicity call is “active”.

Consider `COc1ccc(C#Cc2cnc3c(c2)C(=O)N([C@H](C)CO)C[C@H](C)[C@H](CN(C)S(=O)(=O)c2ccc(C)cc2)O3)cc1OC`, for which the cytotoxicity call is “inactive”. `C[C@@H]1CCCCO[C@H](CN(C)CC2CC2)[C@@H](C)CN([C@H](C)CO)C(=O)c2cc(NC(=O)Cc3ccccc3)ccc2O1`: the cytotoxicity call is “inactive”. Next, `COc1ccc(NC(=O)Nc2ccc3c(c2)C(=O)N([C@H](C)CO)C[C@H](C)[C@@H](CN(C)Cc2ccccc2)OCCCC[C@@H](C)O3)cc1`: “inactive”; `CC(=O)n1nc(-c2cccnc2)nc1N`: “inactive”; `Cc1ccc(S(=O)(=O)N(C)C[C@H]2Oc3ccc(NS(=O)(=O)c4cccs4)cc3C(=O)N([C@@H](C)CO)C[C@@H]2C)cc1`: “inactive”. The value for `Cc1ccc(S(=O)(=O)N(C)C[C@H]2OCCCC[C@H](C)Oc3ccc(NS(=O)(=O)c4ccc(F)cc4)cc3C(=O)N([C@H](C)CO)C[C@@H]2C)cc1` was “inactive”; that for `CC(=O)On1cc(F)c(=O)[nH]c1=O` was “active”. Turning to `COc1ccc2c3c([nH]c2c1)[C@@H](CO)N(C[C@]13CN(Cc2ccccc2)C1)S(=O)(=O)c1cn(cn1)C`, the cytotoxicity call is “inactive”. Next, `CN1CCN(C(=O)C[C@H]2CC[C@H]3[C@@H](COc4ccc(NC(=O)C5CCOCC5)cc4C(=O)N3C)O2)CC1`: “inactive”; `OCCN1CNC(=S)NC1`: “inactive”. Next, `C[C@@H]1CN([C@@H](C)CO)C(=O)c2cc(NS(=O)(=O)c3ccccc3)ccc2O[C@@H](C)CCCCO[C@H]1CN(C)Cc1ccc(C(=O)O)cc1`: “inactive”. `C[C@@H]1CN([C@H](C)CO)C(=O)c2cc(NS(=O)(=O)c3cccs3)ccc2O[C@H]1CN(C)Cc1ccc(Oc2ccccc2)cc1`: the cytotoxicity call was “inactive”. `COc1ccc(C[C@@H]2c3cc(OC)c(OC)cc3CC[N@+]2(C)CCC(=O)OCCCCCOC(=O)CC[N@@+]2(C)CCc3cc(OC)c(OC)cc3[C@H]2Cc2ccc(OC)c(OC)c2)cc1OC`: the cytotoxicity call was “active”. Next, `C[C@@H]1CN([C@@H](C)CO)C(=O)c2cccc(NC(=O)c3ccc(-c4nccs4)cc3)c2O[C@@H]1CN(C)Cc1ccc(C(=O)Nc2ccccc2N)cc1`: “active”. `C[C@H]1CN([C@@H](C)CO)C(=O)Cc2cc(NC(=O)Cc3cn(C)c4ccccc34)ccc2O[C@H]1CN(C)Cc1ccc(Oc2ccccc2)cc1`: the cytotoxicity call was “active”. Next, `C[C@@H]1CN([C@H](C)CO)C(=O)c2cccc(NS(=O)(=O)c3ccc(F)cc3)c2O[C@@H]1CN(C)S(=O)(=O)c1cccs1`: “inactive”.
